The full ranking holds about 110,000 compounds; the median of “z-score” is about -0.1, and the highest 2% start at about 2. The entries come from a sample that favours the highest values as a whole. The source made the active and inactive calls.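 How the source made its calls: active means z-score in the third read window above 3 or below -3; inactive means the rest.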

In the assay the target is Metabotropic glutamate receptor 8 (Rattus norvegicus) (UniProt P70579). As to the kind of experiment: rat mGluR8 modulators via GIRK flux, primary screen, cell-based, thallium flux, HTS (AID 488969). Conditions: HEK293 rat mGluR8, GIRK (G protein-gated inwardly rectifying potassium channel) thallium flux, FluoZin2; at 10 µM; stronger effect = higher value; submaximal glutamate (EC20) added with thallium.
Metabotropic glutamate receptor 8 (Rattus norvegicus), sequence (P70579 whole entry, looked up): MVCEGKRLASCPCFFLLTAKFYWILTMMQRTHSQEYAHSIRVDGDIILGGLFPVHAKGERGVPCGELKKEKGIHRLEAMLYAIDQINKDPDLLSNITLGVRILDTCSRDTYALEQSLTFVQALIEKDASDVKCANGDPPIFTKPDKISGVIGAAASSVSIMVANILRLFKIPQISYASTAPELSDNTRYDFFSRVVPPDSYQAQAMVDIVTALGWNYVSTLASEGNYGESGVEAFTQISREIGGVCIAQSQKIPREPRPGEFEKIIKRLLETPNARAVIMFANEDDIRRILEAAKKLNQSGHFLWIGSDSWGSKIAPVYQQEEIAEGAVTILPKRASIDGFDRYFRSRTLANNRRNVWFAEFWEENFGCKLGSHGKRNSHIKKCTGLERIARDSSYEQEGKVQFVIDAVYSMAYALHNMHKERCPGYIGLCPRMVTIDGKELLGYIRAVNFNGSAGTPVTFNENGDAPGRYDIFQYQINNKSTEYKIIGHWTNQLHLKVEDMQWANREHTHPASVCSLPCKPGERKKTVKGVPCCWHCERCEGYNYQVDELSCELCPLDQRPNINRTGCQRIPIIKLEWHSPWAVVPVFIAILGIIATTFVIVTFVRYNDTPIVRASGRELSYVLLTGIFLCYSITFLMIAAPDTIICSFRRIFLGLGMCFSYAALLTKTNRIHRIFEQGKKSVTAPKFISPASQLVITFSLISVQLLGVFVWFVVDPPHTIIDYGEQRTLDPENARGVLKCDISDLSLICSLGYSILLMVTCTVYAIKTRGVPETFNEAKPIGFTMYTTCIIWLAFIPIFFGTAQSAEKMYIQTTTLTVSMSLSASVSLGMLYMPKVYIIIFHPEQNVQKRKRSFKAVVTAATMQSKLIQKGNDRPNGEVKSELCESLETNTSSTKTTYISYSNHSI
Compound `O=C(N/N=C/c1ccc2c(c1)OCO2)C1COc2ccccc2O1` (centres undefined) displayed a z-score of 0.435.
Next, `Cc1ccc2nc(-c3ccc(N4C(=N)SC5CS(=O)(=O)CC54)cc3)sc2c1` (centres undefined): 2.09; `COc1cc(C(=O)NCCc2ccc3c(c2)OCCO3)ccc1OCC(=O)N1CCOCC1`: 0.0469; `O=C(Nc1ccc(C(F)(F)F)cc1)c1cc(-c2cccnc2)nc2ccc(Br)cc12`: -0.0141.
On to `NC(=O)c1sc2nc(-c3ccco3)ccc2c1N`, for which the z-score was -0.321.
Next, `Oc1ccccc1C1=Nc2ccccc2N=C(c2cccs2)C1`: 0.0299.
Compound `CC(=O)Nc1ccc(S(=O)(=O)NNC(=O)CCC(=O)Nc2cc(C)ccc2C)cc1` showed a z-score of -0.368.
The compound `CC(=N\Nc1ccc(Cl)cc1)/C(=N/O)C(=O)Nc1ccccc1` gave a z-score of 0.0464.
Next, `CCOC(=O)Cn1c(=N)n(CCOc2ccc(OC)cc2)c2ccccc21`: 2.74; `Cc1ccc2nc3sc(C(=O)Nc4c(C)[nH]c(=O)[nH]c4=O)c(N)c3cc2c1`: -0.158; `O=C(CCCn1c(=S)[nH]c2ccccc2c1=O)N1CCCCC1`: 1.44.
In the case of `Brc1ccc(-c2csc(-c3ccncc3)n2)cc1`, the z-score was 0.161.
`CCCc1ccc(OCC(=O)NNC(=S)NC(=O)c2ccco2)cc1`: the z-score is 5.78 (active).
`CC1CCc2c(C(=O)Nc3nccs3)csc2C1` (centres undefined) came in with a z-score of -0.208.
Next, `COc1ccc(OC)c(C(=O)c2ccc(C(=O)Nc3cccc4ccccc34)cc2)c1`: 0.682; `Cc1ccc(S(=O)(=O)c2nc(S(C)(=O)=O)sc2N(C)C)cc1`: 0.113; `CC1CCN(CCCNC(=O)c2cc3c(=O)n(C)c4ccccc4c3n2C)CC1`: 2.7.
Next, `CCOC(=O)C1C(=O)NC(N2CCOCC2)=NC1c1ccco1` (centres undefined): -0.222.
Next, `Cc1ccc(NC(=O)COC(=O)c2ccc([N+](=O)[O-])s2)c(C)c1`: 0.229; `Cc1cccc(NC(=O)CSc2nc3ccc(NC(=O)CSc4nnnn4-c4ccccc4)cc3s2)c1C`: 0.181.
Compound `O=C(NCc1ccc2c(c1)OCO2)C1CC(c2ccccc2O)=NO1` (centres undefined) registered a z-score of 0.36.
Regarding `Cc1ccccc1Nc1nc2nonc2nc1N1CCOCC1`, the z-score is 6.03 (active).
Consider `COC(=O)c1ccc(N2C(=O)CC(SCCN)C2=O)cc1` (centres undefined), for which the z-score was -0.299.
Next, `CC1CCCCN1c1nnc(NC(=O)c2cc(-c3ccc(Br)cc3)on2)s1` (centres undefined): -0.71; `Cc1cc(C)nc(SCC(=O)Nc2nc(-c3ccccc3)c(-c3ccccc3)o2)n1`: -0.522; `Clc1ccc(CN2C3=NCCCN3c3ccccc32)cc1`: 0.436.
Next, `CCCc1cc(=O)n2[nH]c(C)cc2n1`: -0.851; `OC(CN=c1sc2ccccc2n1CC(O)COc1ccccc1)COc1ccccc1` (centres undefined): 0.0732.
On to `O=C(NCc1cn(-c2ccccc2)nc1-c1ccccc1)c1ccc([N+](=O)[O-])cc1`, for which the z-score was determined as -0.0499.
Next, `O=C(NCCCN1CCCC1)c1ccc(CSCc2cccc(Cl)c2)o1`: 3.42 (active).
Turning to `Cc1cc(C)n2nc(SCC(=O)N3CCc4ccccc43)nc2n1`, the z-score was 0.255.
In turn, `O=C(Cn1nc(-c2ccc(Cl)cc2)c2ccccc2c1=O)Nc1cccnc1` yielded a z-score of -0.258.
With `Cc1ccc2c(c1)N(C(=O)c1ccco1)C(C)(C)c1ssc(=S)c1-2`, the z-score is -0.788.
Next, `COCc1cc(C)nc(Nc2ccc(C)cc2C)c1C#N`: -0.225; `Cc1cc(/C=C2/C(=O)NN(c3ccccc3)C2=O)c(C)n1-c1cccc(O)c1`: -0.338.
`Cc1ccc(-n2nc3c(Cl)nnc(C)c3c2C)cc1` returned a z-score of 0.701.
Next, `O=C(/C=C/c1cccc2ccccc12)NCCC1=CCCCC1`: -0.101; `O=C(NC1CCCCCC1)C1C2C=CC3(CN(Cc4cccnc4)C(=O)C13)O2` (centres undefined): 0.211; `O=C(OCCN1C(=O)CCC1=O)c1ccc(S(=O)(=O)N2CCCCC2)cc1`: -1.06.
Next, `O=C(COc1cccnc1[N+](=O)[O-])Nc1cccc(S(=O)(=O)N2CCCCC2)c1`: -0.289.
Next, `CN(c1ccccc1)S(=O)(=O)c1ccc(NC(=S)NC(=O)c2ccccc2)cc1`: 3.04 (active).
As to `CC(NS(=O)(=O)c1ccccc1)C(=O)Nc1ccc(S(N)(=O)=O)cc1` (centres undefined), the z-score was 0.246.
On to `Cc1nn(-c2ccc(C(F)(F)F)cn2)c(C)c1Oc1ccccc1O`, for which the z-score came to 2.25.
Next, `O=C(CN(c1ccc(Cl)cc1)S(=O)(=O)c1ccccc1)N1CCN(c2ccccc2)CC1`: -0.37.
Take `CCC1=NN(C(=O)Cc2ccc([N+](=O)[O-])cc2)C(O)(c2ccc(Br)cc2)C1` (centres undefined): the z-score is -0.206.
Next, `CC(C)[C@H](NC(=O)c1ccccc1F)C(=O)Nc1nc2c(s1)CCCC2`: 2.3; `COc1ccc(COC(=O)Nc2cc3c(C(F)(F)F)nn(C)c3s2)cc1`: -0.456.
Next, `CCOC(=O)c1c(NC(=O)C2C3CCC(O3)C2C(=O)O)sc(C)c1-c1ccc(C)cc1` (centres undefined): -0.26; `CCOCC(=O)Nc1nc2ccc(C)cc2s1`: -0.0136; `CCOc1ccc(-c2nc(-c3ccccc3)no2)cc1OCC`: 1.62.
Next, `COc1ccc(OCCCN2CCCCCC2)cc1`: 8.02 (active); `CCCCn1c(SCC(=O)N2CCC(C)CC2)nc2ccsc2c1=O`: -1.86.
As to `COC(=O)c1ccc(CSc2ccc3nnc(-c4cccc(F)c4)n3n2)o1`, the z-score came out at -0.901.
Next, `COC(=O)C(Cc1ccc(O)cc1)NC(=O)CCC(=O)Nc1ccc(S(N)(=O)=O)cc1` (centres undefined): -0.14; `COC(=O)c1cccc(CSc2nnc(C)s2)c1`: -0.565; `CNc1ccccc1-n1ccc(-c2ccccc2)n1`: 1.11.
With `O=C(CCCN1C(=O)C2CCCCN2C1=O)N1CCN(c2ccc([N+](=O)[O-])cc2)CC1` (centres undefined), the z-score worked out at 0.169.
Next, `COc1ccc(-c2nnc(SCC(=O)Nc3ccc4c(c3)OCCO4)n2N)cc1OC`: -0.393; `COc1ccccc1NC(=S)NCCc1ccc(Cl)cc1`: 3.06 (active); `O=C(CSc1nnc(-c2cccc(Cl)c2)o1)Nc1ccc2c(c1)OCCO2`: -0.0175.
Next, `CCCNC(=O)C1CNc2ccccc2O1` (centres undefined): -0.2; `O=C(Cn1c(C(F)(F)F)nc2ccccc21)c1ccc(Cl)cc1`: -0.0833; `O=C(CSc1nnc(Cc2ccccc2)n1-c1ccc(F)cc1)N1CCOCC1`: 0.477.
With `O=C(CSc1ncnc2c1cnn2-c1ccc(Cl)cc1)NCc1ccc2c(c1)OCO2`, the z-score was 3.12 (active).
Next, `Cc1c(N=C2SCC(=O)N2/N=C/c2ccccc2Cl)c(=O)n(-c2ccccc2)n1C`: 0.339; `O=C1CCCN1CN(C(=O)c1ccc2c(c1)OCO2)c1cccc(Cl)c1`: -0.21; `CC(C)CNC(=S)NC(=O)c1ccccc1Cl`: 8.99 (active).
Next, `COc1ccccc1NC(=S)N(CCc1c(C)[nH]c2ccccc12)Cc1cccs1`: 0.381; `COC(=O)Cc1c(C)nc2nc(-c3ccccc3)[nH]n2c1=O`: -0.455.

(Values after PubChem BioAssay AID488969 (Vanderbilt High Throughput Screening Facility, 2010).)
